The values that follow come from PubChem BioAssay (NCATS).

The structures appear in SMILES notation. A number with no mark means an inactive call. Results filed as inconclusive are left out. Active and inactive are the calls of the source. The call rests on the fitted dose curve; in most records, active means well fitted curve in the direction sought with a large enough effect; inconclusive means small, poorly fitted or top-dose-only effect, or another doubt; inactive means no such curve, though single readings can be large; an effect the other way counts as inactive or inconclusive.

Experiment [1] concerns the target Single-stranded DNA cytosine deaminase (Homo sapiens) (UniProt Q9GZX7). Briefly: Validation qHTS assay for inhibitors of Activation Induced Cytidine Deaminase (AID): AID signal (AID 1347429). Put shortly: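 AID+UDG coupled FRET deamination; cpds up to 114 uM final; DJC20/DJC23 substrate, 4 hr RT; NaOH stop, 30 min RT; read Ex 540/Em 590.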
(qHTS replaces the single test concentration by a dilution series.)

A short description of experiment [2]: Primary qHTS for small molecule stabilizers of the endoplasmic reticulum resident proteome: Secreted ER Calcium Modulated Protein (SERCaMP) assay (AID 1508630). Put shortly:
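The SH-SY5Y reporter protocol was run at 3 concentrations up to 38.3 uM (primary) or 11 concentrations (follow-up): 16 h compound, 100 nM thapsigargin for 4 h, then extracellular luciferase luminescence.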

The target in a further experiment is Papain (Carica papaya) (UniProt P00784). Briefly: Primary qHTS assay for inhibitors of the protease papain (AID 1645873).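 Further: papain turnover of Z-FR-AMC read as the AMC fluorescence gain over 10 min.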 Further: potency means the concentration at half of the fitted maximal effect.
A short description of experiment [3]: Primary qHTS for inhibitors of La Crosse Virus (LACV) - induced cell death in SH-SY5Y cells (AID 1508616). Further: potency means the concentration at half of the fitted maximal effect. Put shortly:
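Cytopathicity rescue screen: compounds pinned onto SH-SY5Y cells, which are then infected with LACV (MOI 0.01) and held 6 days at 37C. Percent activity is scaled between infected DMSO control and uninfected DMSO control.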

Experiment [4] deals with Calcium and integrin-binding protein 1 (Homo sapiens) (UniProt Q99828). The experiment in a line: Validation qHTS for Identification of Calcium Integrin Binding protein 1 (CIB1) Competitor (AID 1508618). Put shortly:
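Displacement of FITC-alphaIIb peptide (100 nM) from CIB1-GST (1 uM) is monitored by polarization in quantitative HTS format; buffer carries 5 mM CaCl2 and 125 mM NaCl at pH 7.4, incubations are at room temperature.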

Papain (Carica papaya), sequence (P00784 whole entry, looked up): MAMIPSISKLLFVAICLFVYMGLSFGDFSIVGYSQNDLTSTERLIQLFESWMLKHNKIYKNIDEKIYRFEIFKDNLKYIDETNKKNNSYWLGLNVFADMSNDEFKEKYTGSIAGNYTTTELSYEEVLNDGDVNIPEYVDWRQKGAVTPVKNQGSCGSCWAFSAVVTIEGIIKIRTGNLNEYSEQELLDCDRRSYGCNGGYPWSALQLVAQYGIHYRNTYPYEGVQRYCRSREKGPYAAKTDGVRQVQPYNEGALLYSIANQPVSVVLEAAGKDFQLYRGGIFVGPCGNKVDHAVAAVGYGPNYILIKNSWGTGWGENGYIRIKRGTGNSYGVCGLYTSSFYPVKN
Calcium and integrin-binding protein 1 (Homo sapiens), sequence (Q99828 whole entry, looked up): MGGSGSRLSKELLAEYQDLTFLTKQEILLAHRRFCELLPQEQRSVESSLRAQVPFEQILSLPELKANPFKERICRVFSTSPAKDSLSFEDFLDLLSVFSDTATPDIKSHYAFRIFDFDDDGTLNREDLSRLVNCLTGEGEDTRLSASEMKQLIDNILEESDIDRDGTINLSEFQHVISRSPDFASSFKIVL
Single-stranded DNA cytosine deaminase (Homo sapiens), sequence (Q9GZX7 whole entry, looked up): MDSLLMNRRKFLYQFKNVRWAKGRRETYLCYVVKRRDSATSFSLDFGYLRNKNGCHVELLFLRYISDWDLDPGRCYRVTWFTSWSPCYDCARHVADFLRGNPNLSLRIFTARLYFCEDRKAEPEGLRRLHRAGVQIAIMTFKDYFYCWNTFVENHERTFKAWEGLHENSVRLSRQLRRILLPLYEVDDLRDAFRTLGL

In the case of `O=C1Cc2c([nH]c3ccc(Br)cc23)-c2ccccc2N1`, the Potency entry (in experiment [1]; in experiment [2]; with Papain (Carica papaya)) was “inactive” each time.
Consider `c1ccc(C2CN3CCSC3=N2)cc1` (configuration not stated), for which the Potency result (in experiment [1]; in experiment [3]; with Papain (Carica papaya)) was “inactive” each time.
Take `NCC(O)(CS(=O)(=O)O)c1ccc(Cl)cc1` (configuration not stated): the Potency result (in experiment [3]; in experiment [4]; in experiment [2]; with Papain (Carica papaya)) was “inactive” in each case.
Consider `CC#CCOC(=O)c1c(C)nc2sc3c(c2c1N)CCC(O)C3` (configuration not stated), for which the Potency entry (in experiment [3]; in experiment [4]; with Papain (Carica papaya)) was “inactive” throughout.
As for `C=CCN1CCc2c(cc(O)c(O)c2Cl)C(c2ccccc2)C1` (configuration not stated), the Potency entry (in experiment [3]; in experiment [4]; in experiment [2]; with Papain (Carica papaya)) was “inactive” throughout.
As for `NCCNS(=O)(=O)c1cccc2c(Cl)cccc12`, the Potency entry (in experiment [3]; in experiment [4]; in experiment [2]; with Papain (Carica papaya)) was “inactive” throughout.
As to `CC1=C(C(=O)O)N2C(=O)[C@@H](NC(=O)C(N)C3=CCC=CC3)[C@H]2SC1` (some centres not stated), the Potency result (in experiment [3]; in experiment [4]; with Papain (Carica papaya)) was “inactive” in each case.
As to `O=c1[nH]c(=O)c2nc3ccccc3nc2[nH]1`, the Potency entry (in experiment [3]; in experiment [2]; in the experiment with Papain (Carica papaya)) was “inactive” throughout.
Take `NC(N)=N[C@@H](CCC(=O)O)C(=O)O`: the Potency entry (in experiment [3]; in experiment [4]; with Papain (Carica papaya)) was “inactive” in each case.
Turning to `COc1ccccc1N1CCN(CCCNc2c(C)c(=O)n(C)c(=O)n2C)CC1`, the Potency result (in experiment [3]; in experiment [4]; with Papain (Carica papaya)) was “inactive” in each case.
In the case of `COc1cc(C(O)C(=O)O)ccc1O` (configuration not stated), the Potency entry (in experiment [3]; in experiment [4]; in experiment [2]; with Papain (Carica papaya)) was “inactive” throughout.
Consider `CCCCCCCCCCCCCCSCC(=O)O`, for which the Potency result (in experiment [3]; in experiment [4]; in experiment [2]; with Papain (Carica papaya)) was “inactive” throughout.
Regarding `O[Si](CCCN1CCCCC1)(c1ccc(F)cc1)C1CCCCC1` (configuration not stated), the Potency result (in experiment [4]; in the experiment with Papain (Carica papaya)) was “inactive” in each case.
As to `C/C(=C\c1ccc(C(=O)O)cc1)c1ccc2c(c1)C(C)(C)CCC2(C)C`, the Potency result in experiment [3] and in experiment [2] was “inactive” throughout.
Take `N[C@@H](CCC(=O)N[C@H](CSN=O)C(=O)NCC(=O)O)C(=O)O`: the Potency entry (in experiment [3]; in experiment [2]; with Papain (Carica papaya)) was “inactive” in each case.
Consider `C[C@](Cc1ccc(O)c(O)c1)(NN)C(=O)O`, for which the Potency result with Papain (Carica papaya) was “inactive”.
For `Cn1c(=O)c2[nH]c(-c3ccc(S(=O)(=O)O)cc3)nc2n(C)c1=O`, the Potency result in experiment [3] and in experiment [2] was “inactive” in each case. For the same compound, in the experiment with Papain (Carica papaya), the Potency is 25.1 µM (active).
In the case of `OC[C@H]1O[C@@H](n2cnc3cncnc32)[C@H](O)[C@@H]1O`, the Potency entry (in experiment [3]; in experiment [4]; in experiment [2]; with Papain (Carica papaya)) was “inactive” each time.
Regarding `C[C@H]1CC2C3CCC4=CC(=O)C=C[C@]4(C)[C@@]3(Cl)[C@@H](O)C[C@]2(C)[C@@]1(O)C(=O)CO` (some centres not stated), the Potency result (in experiment [3]; in experiment [2]; with Papain (Carica papaya)) was “inactive” each time.
As for `Nc1nc2c(nc(Br)n2C2OC3COP(=O)(O)O[C@@H]3C2O)c(=O)[nH]1` (some centres not stated), the Potency result (in experiment [3]; in experiment [4]; with Papain (Carica papaya)) was “inactive” throughout.
Turning to `NCC(O)C1CCCCCCC1` (configuration not stated), the Potency result (in experiment [4]; in experiment [2]; with Papain (Carica papaya)) was “inactive” throughout.
In the case of `NC(=O)CNCCC(c1ccccc1)c1ccccc1`, the Potency entry (in experiment [2]; with Papain (Carica papaya)) was “inactive” each time.
As to `Cc1nc(N=Nc2cc(S(=O)(=O)O)c3cc([N+](=O)[O-])cc(S(=O)(=O)O)c3c2)c(COP(=O)(O)O)c(C=O)c1O`, the Potency result in experiment [3] and in experiment [2] was “inactive” throughout.
With `CC[n+]1c(/C=C/C=C2/N(C)c3ccccc3C2(C)C)sc2ccccc21`, the Potency result (in experiment [4]; with Papain (Carica papaya)) was “inactive” each time.
With `CN(C)S(=O)(=O)c1ccc2c(c1)/C(=C/c1cc3c([nH]1)CCCC3)C(=O)N2`, the Potency result (in experiment [4]; in experiment [2]; with Papain (Carica papaya)) was “inactive” throughout.
As for `CNc1ncnc2c1ncn2[C@H]1C[C@H](OP(=O)(O)O)[C@@H](COP(=O)(O)O)O1`, the Potency result (in experiment [3]; in experiment [4]; in the experiment with Papain (Carica papaya)) was “inactive” each time.
`N=C(N)c1ccc(OCCCCCOc2ccc(C(=N)N)cc2)cc1` (tested in a mixture with another compound): the Potency entry (in experiment [4]; in experiment [2]; with Papain (Carica papaya)) was “inactive” in each case.
`CCCCCCCCCCC/C=C\C(C)(C)/C=C\CCCC(=O)O`: the Potency result (in experiment [3]; in experiment [2]; in the experiment with Papain (Carica papaya)) was “inactive” throughout.
As for `COc1ccc(NC(=O)c2ccc(-c3ccc(-c4noc(C)n4)cc3C)cc2)cc1N1CCN(C)CC1`, the Potency entry (in experiment [2]; with Papain (Carica papaya)) was “inactive” each time.
As to `NCCCCN`, the Potency result (in experiment [3]; in experiment [4]; in the experiment with Papain (Carica papaya)) was “inactive” throughout.
Consider `O=C(N[C@@H](Cc1ccccc1)C(=O)CCl)OCc1ccccc1`, for which the Potency in experiment [3] is 1 µM (active); in the experiment with Papain (Carica papaya), 15.8 µM (active). Also, the Potency result in experiment [2] was “inactive”.
As to `CC(C)Cn1c(=O)n(C)c(=O)c2[nH]cnc21`, the Potency result (in experiment [3]; in experiment [4]; with Papain (Carica papaya)) was “inactive” throughout.
For `OC[C@H]1O[C@H](n2cnc3c(N[C@H]4CCC[C@@H]4O)ncnc32)[C@H](O)[C@@H]1O`, the Potency result (in experiment [3]; in the experiment with Papain (Carica papaya)) was “inactive” in each case.
On to `COc1cc(/C=C(\C#N)C(=O)Nc2nnc(C(F)(F)F)s2)ccc1OCc1ccc(C(F)(F)F)cc1C(F)(F)F`, for which the Potency entry in experiment [3] and in experiment [2] was “inactive” throughout.
Turning to `O=C(c1ccc2c(c1)OCCO2)N1CCCCC1`, the Potency entry (in experiment [3]; in experiment [4]; in experiment [2]; with Papain (Carica papaya)) was “inactive” throughout.
Consider `c1ccc2c(c1)CC(N1CCN(c3cccc4c3OCCO4)CC1)C2`, for which the Potency entry (in experiment [3]; in experiment [4]; with Papain (Carica papaya)) was “inactive” in each case.
Consider `N=C(N)c1ccccc1`, for which the Potency result (in experiment [3]; with Papain (Carica papaya)) was “inactive” each time.
Turning to `NC(Cc1cccc(-c2ccccc2CP(=O)(O)O)c1)C(=O)O` (configuration not stated), the Potency entry (in experiment [3]; in the experiment with Papain (Carica papaya)) was “inactive” in each case.
With `COc1cc(C(O)CO)ccc1O` (configuration not stated), the Potency result (in experiment [3]; in experiment [2]; with Papain (Carica papaya)) was “inactive” in each case.
Turning to `O=C1C2C=CC=CC2=NC(=S)N1CCN1CCC(=C(c2ccc(F)cc2)c2ccc(F)cc2)CC1` (configuration not stated), the Potency entry (in experiment [3]; in experiment [4]; in experiment [2]; with Papain (Carica papaya)) was “inactive” each time.
Turning to `O=C(O)C1=CC(=C(c2ccc(O)c(C(=O)O)c2)c2ccc(O)c(C(=O)O)c2)C=CC1=O`, the Potency with Papain (Carica papaya) is 7.94 µM (active).
